# Measured values taken from the supplement of paper PMC8728848.
# The full list was thinned out, with the strongest signals kept by preference.
# B1: MtEccB1 (Mycobacterium tuberculosis H37Rv), O69734 (protein)
# chain: MGLRLTTKVQVSGWRFLLRRLEHAIVRRDTRMFDDPLQFYSRSIALGIVVAVLILAGAALLAYFKPQGKLGGTSLFTDRATNQLYVLLSGQLHPVYNLTSARLVLGNPANPATVKSSELSKLPMGQTVGIPGAPYATPVSAGSTSIWTLCDTVARADSTSPVVQTAVIAMPLEIDASIDPLQSHEAVLVSYQGETWIVTTKGRHAIDLTDRALTSSMGIPVTARPTPISEGMFNALPDMGPWQLPPIPAAGAPNSLGLPDDLVIGSVFQIHTDKGPQYYVVLPDGIAQVNATTAAALRATQAHGLVAPPAMVPSLVVRIAERVYPSPLPDEPLKIVSRPQDPALCWSWQRSAGDQSPQSTVLSGRHLPISPSAMNMGIKQIHGTATVYLDGGKFVALQSPDPRYTESMYYIDPQGVRYGVPNAETAKSLGLSSPQNAPWEIVRLLVDGPVLSKDAALLEHDTLPADPSPRKVPAGASGAP
# What was measured:
# Experiment in all cases: glycan array binding signal (z-score within array); higher = stronger binding
# Details in all cases: glycan notation: IUPAC condensed, linker removed
# Fuc(a1-2)Gal = biological target: Fuc(a1-2)Gal
# Summary of the method: (§1)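 Arrays were curated from the Consortium for Functional Glycomics database, 3228 in total, and kept only where the protein sequence was available. Binding is expressed as a within-array Z-score. This score was averaged across arrays of the same protein sequence at different concentrations or buffers and across linkers, and negative values can be read as non-binding.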
# [1] = biological target: Fuc(a1-2)Gal(b1-4)GlcNAc(b1-3)Gal(b1-4)GlcNAc
# Summary of the method: as §1
# [2] = biological target: Fuc(a1-2)Gal(b1-4)GlcNAc(b1-3)[Fuc(a1-2)Gal(b1-4)GlcNAc(b1-6)]GalNAc
# Summary of the method: as §1
# [3] = biological target: Fuc(a1-2)[Gal(a1-3)]Gal(b1-3)GlcNAc(b1-3)GalNAc
# Summary of the method: as §1
# [4] = biological target: Fuc(a1-2)[Gal(a1-3)]Gal(b1-4)GlcNAc(b1-2)Man(a1-3)[Fuc(a1-2)[Gal(a1-3)]Gal(b1-4)GlcNAc(b1-2)Man(a1-6)]Man(b1-4)GlcNAc(b1-4)GlcNAc
# Summary of the method: as §1
# [5] = biological target: Fuc(a1-2)[Gal(a1-4)]Gal(b1-4)GlcNAc
# Summary of the method: as §1
# [6] = biological target: Fuc(a1-2)[GalNAc(a1-3)]Gal
# Summary of the method: as §1
# [7] = biological target: Fuc(a1-2)[GalNAc(a1-3)]Gal(b1-3)GlcNAc(b1-3)GalNAc
# Summary of the method: as §1
# [8] = biological target: Fuc(a1-2)[GalNAc(a1-3)]Gal(b1-4)GlcNAc(b1-3)Gal(b1-4)GlcNAc
# Summary of the method: as §1
# [9] = biological target: Fuc(a1-2)[GalNAc(a1-3)]Gal(b1-4)GlcNAc(b1-3)GalNAc
# Summary of the method: as §1
# Fuc(a1-3)GlcNAc = biological target: Fuc(a1-3)GlcNAc
# Summary of the method: as §1
# [10] = biological target: Fuc(a1-3)[Gal(b1-4)]GlcNAc(b1-2)Man
# Summary of the method: as §1
# [11] = biological target: Gal(a1-3)Gal(b1-3)GlcNAc(b1-6)GalNAc
# Summary of the method: as §1
# Gal(a1-3)Gal(b1-4)Glc = biological target: Gal(a1-3)Gal(b1-4)Glc
# Summary of the method: as §1
# Gal(b1-3)Gal = biological target: Gal(b1-3)Gal
# Summary of the method: as §1
# [12] = biological target: Gal(b1-3)GalNAc(b1-3)Gal(a1-4)Gal(b1-4)Glc
# Summary of the method: as §1
# [13] = biological target: Gal(b1-3)GlcNAc(b1-2)Man(a1-3)[Gal(b1-3)GlcNAc(b1-2)Man(a1-6)]Man(b1-4)GlcNAc(b1-4)GlcNAc
# Summary of the method: as §1
# [14] = biological target: Gal(b1-3)GlcNAc(b1-3)Gal(b1-3)GlcNAc
# Summary of the method: as §1
# [15] = biological target: Gal(b1-3)GlcNAc(b1-3)Gal(b1-4)GlcNAc(b1-2)[Gal(b1-3)GlcNAc(b1-3)Gal(b1-4)GlcNAc(b1-6)]Man(a1-6)[Gal(b1-3)GlcNAc(b1-3)Gal(b1-4)GlcNAc(b1-2)Man(a1-3)]Man(b1-4)GlcNAc(b1-4)[Fuc(a1-6)]GlcNAc
# Summary of the method: as §1
# [16] = biological target: Gal(b1-4)GlcNAc(b1-2)Man(a1-3)[Gal(b1-4)GlcNAc(b1-2)Man(a1-6)]Man(b1-4)GlcNAc(b1-4)GlcNAc
# Summary of the method: as §1
# [17] = biological target: Gal(b1-4)GlcNAc(b1-2)Man(a1-6)[Man(a1-3)]Man(b1-4)GlcNAc(b1-4)GlcNAc
# Summary of the method: as §1
# [18] = biological target: Gal(b1-4)GlcNAc(b1-2)[Gal(b1-4)GlcNAc(b1-6)]Man(a1-6)[Gal(b1-4)GlcNAc(b1-2)Man(a1-3)]Man(b1-4)GlcNAc(b1-4)GlcNAc
# Summary of the method: as §1
# [19] = biological target: Gal(b1-4)GlcNAc(b1-3)Gal(b1-4)GlcNAc(b1-2)[Gal(b1-4)GlcNAc(b1-3)Gal(b1-4)GlcNAc(b1-6)]Man(a1-6)[Gal(b1-4)GlcNAc(b1-3)Gal(b1-4)GlcNAc(b1-2)Man(a1-3)]Man(b1-4)GlcNAc(b1-4)GlcNAc
# Summary of the method: as §1
# [20] = biological target: Gal(b1-4)GlcNAc(b1-3)Gal(b1-4)GlcNAc(b1-3)Gal(b1-4)GlcNAc
# Summary of the method: as §1
# [21] = biological target: Gal(b1-4)GlcNAc(b1-3)Gal(b1-4)GlcNAc(b1-3)Gal(b1-4)GlcNAc(b1-2)Man(a1-3)[Gal(b1-4)GlcNAc(b1-3)Gal(b1-4)GlcNAc(b1-3)Gal(b1-4)GlcNAc(b1-2)Man(a1-6)]Man(b1-4)GlcNAc(b1-4)GlcNAc
# Summary of the method: as §1
# [22] = biological target: Gal(b1-4)GlcNAc(b1-3)Gal(b1-4)GlcNAc(b1-3)Gal(b1-4)GlcNAc(b1-3)Gal(b1-4)GlcNAc(b1-2)Man(a1-3)[Gal(b1-4)GlcNAc(b1-3)Gal(b1-4)GlcNAc(b1-3)Gal(b1-4)GlcNAc(b1-3)Gal(b1-4)GlcNAc(b1-2)Man(a1-6)]Man(b1-4)GlcNAc(b1-4)[Fuc(a1-6)]GlcNAc
# Summary of the method: as §1
# [23] = biological target: Gal(b1-4)GlcNAc(b1-3)Gal(b1-4)GlcNAc(b1-3)Gal(b1-4)GlcNAc(b1-3)Gal(b1-4)GlcNAc(b1-2)[Gal(b1-4)GlcNAc(b1-3)Gal(b1-4)GlcNAc(b1-3)Gal(b1-4)GlcNAc(b1-3)Gal(b1-4)GlcNAc(b1-6)]Man(a1-6)[Gal(b1-4)GlcNAc(b1-3)Gal(b1-4)GlcNAc(b1-3)Gal(b1-4)GlcNAc(b1-3)Gal(b1-4)GlcNAc(b1-2)Man(a1-3)]Man(b1-4)GlcNAc(b1-4)[Fuc(a1-6)]GlcNAc
# Summary of the method: as §1
# [24] = biological target: Gal(b1-4)GlcNAc(b1-3)Gal(b1-4)GlcNAc(b1-3)Gal(b1-4)GlcNAc(b1-3)Gal(b1-4)GlcNAc(b1-3)Gal(b1-4)GlcNAc(b1-3)Gal(b1-4)GlcNAc(b1-2)Man(a1-3)[Gal(b1-4)GlcNAc(b1-3)Gal(b1-4)GlcNAc(b1-3)Gal(b1-4)GlcNAc(b1-3)Gal(b1-4)GlcNAc(b1-3)Gal(b1-4)GlcNAc(b1-3)Gal(b1-4)GlcNAc(b1-2)Man(a1-6)]Man(b1-4)GlcNAc(b1-4)GlcNAc
# Summary of the method: as §1
binder,measurement,setting,value
B1,glycan array binding signal (z-score),Fuc(a1-2)Gal,-0.548
same,glycan array binding signal (z-score),[1],-0.199
same,glycan array binding signal (z-score),[2],-0.809
same,glycan array binding signal (z-score),[3],0.379
same,glycan array binding signal (z-score),[4],-0.471
same,glycan array binding signal (z-score),[5],-1.08
same,glycan array binding signal (z-score),[6],-0.459
same,glycan array binding signal (z-score),[7],0.901
same,glycan array binding signal (z-score),[8],-1.03
same,glycan array binding signal (z-score),[9],-0.767
same,glycan array binding signal (z-score),Fuc(a1-3)GlcNAc,-1.29
same,glycan array binding signal (z-score),[10],-0.707
same,glycan array binding signal (z-score),[11],-0.407
same,glycan array binding signal (z-score),Gal(a1-3)Gal(b1-4)Glc,0.359
same,glycan array binding signal (z-score),Gal(b1-3)Gal,0.485
same,glycan array binding signal (z-score),[12],-0.784
same,glycan array binding signal (z-score),[13],2.58
same,glycan array binding signal (z-score),[14],0.213
same,glycan array binding signal (z-score),[15],1.6
same,glycan array binding signal (z-score),[16],-1.33
same,glycan array binding signal (z-score),[17],2.86
same,glycan array binding signal (z-score),[18],-0.552
same,glycan array binding signal (z-score),[19],2.86
same,glycan array binding signal (z-score),[20],2.06
same,glycan array binding signal (z-score),[21],0.867
same,glycan array binding signal (z-score),[22],1.01
same,glycan array binding signal (z-score),[23],1.93
same,glycan array binding signal (z-score),[24],2.86
